This is a sample that favours compounds with a hit; in the whole collection about 2.5% have one here.
ANO1 activ: mouse TMEM16A channel activation, primary screen | Q8BHY3 | AID 623877 | B-score at 10 µM | hit rate 0.3% among 340,000 | HEK293 TMEM16A/YFP-H148Q/I152L, iodide quench fluorescence; stronger effect = lower value;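 active means fluorescence-ratio B-score plate-corrected deviation score at least 3 library SD below zero, with starting fluorescence score within 5 deviations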;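 further: channel opened by trigger with iodide after compound preincubation; score built on the fluorescence ratio of max minus min over baseline; more negative score means more quench and so TMEM16A activation or potentiation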
Target sequence (Q8BHY3 whole entry, looked up): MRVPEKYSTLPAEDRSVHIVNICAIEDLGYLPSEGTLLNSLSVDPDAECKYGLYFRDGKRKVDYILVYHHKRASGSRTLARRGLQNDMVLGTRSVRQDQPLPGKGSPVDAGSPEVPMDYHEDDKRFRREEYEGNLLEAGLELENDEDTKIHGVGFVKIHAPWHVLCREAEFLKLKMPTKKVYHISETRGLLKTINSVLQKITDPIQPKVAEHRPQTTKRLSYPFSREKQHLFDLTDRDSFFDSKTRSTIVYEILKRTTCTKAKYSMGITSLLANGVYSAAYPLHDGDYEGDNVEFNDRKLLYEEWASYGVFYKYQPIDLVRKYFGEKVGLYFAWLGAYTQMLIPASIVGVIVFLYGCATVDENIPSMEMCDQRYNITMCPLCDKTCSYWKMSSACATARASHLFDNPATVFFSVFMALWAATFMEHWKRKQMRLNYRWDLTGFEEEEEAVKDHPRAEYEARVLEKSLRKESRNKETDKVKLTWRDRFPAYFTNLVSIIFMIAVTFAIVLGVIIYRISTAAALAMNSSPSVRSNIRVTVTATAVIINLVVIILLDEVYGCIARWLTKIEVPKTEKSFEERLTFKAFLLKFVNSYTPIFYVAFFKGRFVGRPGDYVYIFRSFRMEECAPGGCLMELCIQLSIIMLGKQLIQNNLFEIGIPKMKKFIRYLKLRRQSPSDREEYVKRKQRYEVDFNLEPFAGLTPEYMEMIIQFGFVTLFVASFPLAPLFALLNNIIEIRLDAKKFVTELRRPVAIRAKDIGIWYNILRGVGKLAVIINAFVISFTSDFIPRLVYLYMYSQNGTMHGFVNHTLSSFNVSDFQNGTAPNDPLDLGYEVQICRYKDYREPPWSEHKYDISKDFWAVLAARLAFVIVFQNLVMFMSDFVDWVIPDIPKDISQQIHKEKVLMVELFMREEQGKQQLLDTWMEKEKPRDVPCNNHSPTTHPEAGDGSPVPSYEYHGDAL
Jurkat NFkB inh: inhibitors of the PMA/ionomycin-induced NF-kB reporter in Jurkat cells | PMA/ionomycin-induced NF-kB luciferase reporter, luminescence | inhibition, % at 4 µM | hit rate 0.53% among 330,000 | AID 435003; in the data active means inhibition above about 50%
697 NFkB inh: inhibitors of the PMA/ionomycin-induced NF-kB reporter in 697 B cells. 697 B-cell NF-kB luciferase reporter, 16 h. inhibition, % at 4 µM. hit rate 0.33% among 330,000. AID 435022; in the data active means inhibition above about 35%
KLF5 inhibitor: kruppel-like factor 5 inhibition. DLD-1 KLF5 promoter-luciferase reporter, luminescence. inhibition, % at 5 µM. hit rate 0.23% among 290,000;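 active means inhibition above a per-plate limit of that plate's mean compound inhibition plus 3 SD, cut at about 60% in these data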;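 further: higher means less KLF5 promoter-driven luciferase light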
aSyn UTR inh: MLPCN primary screen, SNCA 5' untranslated region; alpha-synuclein 5'UTR reporter, inhibitor activity; inhibition, % (tested at 7.5 µM); hit rate 0.82% among 300,000; AID 1813; in the data active means inhibition above about 60%; inconclusive means no clear call, values can overlap the other calls;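 further: H4 neuroglioblastoma cells stably carrying SNCA 5'UTR luciferase fusion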
ANO1 block: mouse TMEM16A channel inhibition, primary screen | Q8BHY3 | AID 588511 | hit rate 1.2% among 310,000 | normalized B-score (activity score, 25-100; higher = stronger inhibition) at 10 µM | HEK293 TMEM16A/YFP iodide influx fluorescence, ionomycin;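 active means ratio plate-corrected score three or more library SD toward inhibition, starting fluorescence score within five deviations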;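 further: score derived from kinetic fluorescence span divided by baseline fluorescence per well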
Jurkat NFkB conf: lowers PMA/ionomycin-induced NF-kB signal in Jurkat cells; inhibition, % at 4 µM; hit rate 27% among 2,700; shares compounds with Jurkat NFkB inh; Jurkat NF-kB luciferase, 16 h; AID 435020;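 active means inhibition reaching about 45% at 4 µM in either replicate, limit read from the data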
697 NFkB conf: inhibitors of the PMA/ionomycin-induced NF-kB reporter in 697 B cells, retest; 697 B-cell NF-kB luciferase, 16 h; inhibition, % at 4 µM; shares compounds with 697 NFkB inh; hit rate 35% among 2,000; in the data active means inhibition mostly above about 28%, no sharp cut-off; inactive means mostly below about 22%
Each line names hits and unclear results; the compound was inactive in the other large screens (follow-up assays come after a bar, where shown).

O=S(=O)(c1cc(F)ccc1F)N1CCN(C2CCCCC2)CC1	none
COCCn1c(SCC(=O)NC2(C#N)CCCCC2)nc2ccccc2c1=O	none (no result: KLF5 inhibitor, aSyn UTR inh, ANO1 block)
Cc1ccnc(NC(=O)Nc2ccc(F)cc2)c1	none | Jurkat NFkB conf inactive | 697 NFkB conf inactive
Cc1nn(C(C)C(=O)NCCN2CCCC2)c(=O)c2c1sc1ccccc12 (configuration not stated)	none
Clc1ccc(-c2nc3nc4ccccc4nc3n2Cc2ccco2)cc1	none (no result: aSyn UTR inh) | 697 NFkB conf inactive
CN1/C(=C\C=[N+](C)c2ccccc2)C(C)(C)c2ccccc21	Jurkat NFkB inh 74.3, 697 NFkB inh 83.4 | Jurkat NFkB conf 65.7 | 697 NFkB conf 56.7
Cc1ccc(-n2nc3ccc(NC(=O)C(C)C)cc3n2)cc1	none | Jurkat NFkB conf inactive | 697 NFkB conf inactive
N#Cc1cccc(C(=O)Nc2cc(S(=O)(=O)N3CCOCC3)ccc2N2CCCC2)c1	none (no result: KLF5 inhibitor, aSyn UTR inh, ANO1 block)
O=C(NC(=S)NC(CO)Cc1ccccc1)c1ccc(F)cc1 (configuration not stated)	none
COCCN(C(=O)c1cccc(-n2cnnn2)c1)c1c(N)n(CC(C)C)c(=O)[nH]c1=O	none (no result: KLF5 inhibitor)
COc1ccc2cc(-c3ccccc3)ncc2c1	none | Jurkat NFkB conf inactive | 697 NFkB conf inactive
COc1cccc(-c2nc(-c3ccc(Br)o3)no2)c1	none | Jurkat NFkB conf inactive
O=C(N/N=C/C(Br)=C\c1ccccc1)c1n[nH]c2c1CCC2	none | 697 NFkB conf inactive
O=C(Nc1ccc2oc(-c3cccc4ccccc34)nc2c1)c1ncn[nH]1	none
Nc1nc2c(-c3ccc(Br)cc3)nnn2c2ccccc12	none | Jurkat NFkB conf inactive | 697 NFkB conf inactive
Cc1cc(Nc2ccc(Cl)cc2)nc(NCc2ccccc2)n1	none
O=C(Nc1nc2cc3c(cc2s1)OCCO3)C1CCCCC1	none (no result: KLF5 inhibitor, aSyn UTR inh, ANO1 block) | Jurkat NFkB conf inactive | 697 NFkB conf inactive
O=C(Nc1ccc(F)cc1Cl)C1=COCCO1	none (no result: KLF5 inhibitor)
O=C(CC(Nc1ccccc1Cl)C(=O)O)c1ccccc1 (configuration not stated)	none | Jurkat NFkB conf inactive | 697 NFkB conf inactive
Cc1cccc(/C(N)=N/OC(=O)c2ccc(F)cc2)c1	none | 697 NFkB conf inactive
COc1ccccc1-c1nc(-c2ccc(Br)o2)no1	none | Jurkat NFkB conf inactive
Cc1cc(C(=O)COC(=O)c2ccccc2O)c(C)n1CC1CCCO1 (configuration not stated)	Jurkat NFkB inh 74.4, 697 NFkB inh 52.3 (no result: KLF5 inhibitor, aSyn UTR inh, ANO1 block) | Jurkat NFkB conf 86.2 | 697 NFkB conf 42.8
O=C(Nc1nc2c(s1)CCCC2)C1COc2ccccc2O1 (configuration not stated)	none | Jurkat NFkB conf inactive | 697 NFkB conf inactive
Cc1cc(N2CCC(C)CC2)n2ncc(-c3ccccc3)c2n1	none | 697 NFkB conf inactive
CCOc1ccccc1/C=N/NC(=O)c1c(C)nc2ccc(Br)cn12	none
CCN(CC)c1ccc(/C=C/c2cccc[n+]2C)c(OC)c1	Jurkat NFkB inh 93.9, 697 NFkB inh 75.4, aSyn UTR inh inconclusive | Jurkat NFkB conf 77.6 | 697 NFkB conf 87.5
COc1ccc(C(C(=O)NC2CCCCC2)N(C(=O)CCl)c2ccc(Cl)cc2)cc1 (configuration not stated)	Jurkat NFkB inh 75.9, 697 NFkB inh 92.4 | Jurkat NFkB conf inactive | 697 NFkB conf 19.2
O=C(c1cc(-c2ccc(Cl)cc2)on1)N1CCCCCC1	none | Jurkat NFkB conf inactive
CCc1ccc(-c2cnc3ccccc3n2)cc1NC(=O)CNC(=O)c1ccccc1	none | Jurkat NFkB conf inactive | 697 NFkB conf inactive
O=C(NCCC(=O)N1CCC2(CC1)NCCc1[nH]cnc12)c1cccc(Cl)c1	none
CC(C)C(=O)Nc1ccc2nn(-c3ccc(F)cc3)nc2c1	none | Jurkat NFkB conf inactive | 697 NFkB conf inactive
CCCC(C(=O)OCC)P(=O)(c1ccccc1)c1ccccc1 (configuration not stated)	none
COc1ccc(CNc2ncc(-c3ccc(F)cc3)n2C)c2ccccc12	Jurkat NFkB inh 70.5, 697 NFkB inh 39.7, aSyn UTR inh 65.1 | Jurkat NFkB conf 49.9 | 697 NFkB conf 48.2
CCn1c(C)cc(C(=O)COC(=O)c2ccccc2[N+](=O)[O-])c1C	Jurkat NFkB inh 59.1, 697 NFkB inh 41.4 (no result: KLF5 inhibitor, aSyn UTR inh, ANO1 block) | Jurkat NFkB conf 93.8 | 697 NFkB conf 47.3
CSc1cccc(CN2CCCC(C(=O)Nc3cccc(-n4cccn4)c3)C2)c1 (configuration not stated)	none
N#CCCCC#Cc1ccc2c(c1)COc1c3ccccc3nn1-2	aSyn UTR inh 76.7 (no result: KLF5 inhibitor) | Jurkat NFkB conf inactive | 697 NFkB conf inactive
Cc1ccc(-c2cnn3c(N4CCOCC4)cc(C)nc23)cc1	none | 697 NFkB conf inactive
COc1ccc(-c2nc(-c3ccccc3)nc(N3CCN(C)CC3)c2C#N)cc1	none
C=C(C)CN1C(=O)C2(OCCO2)c2cc(Br)ccc21	none (no result: KLF5 inhibitor)
Cc1cc(C)c(S(=O)(=O)NCC(c2ccco2)N2CCc3ccccc3C2)c(C)c1 (configuration not stated)	none (no result: KLF5 inhibitor)
C=CCn1c(O)c(N=NC(=S)Nc2cccc(OC)c2)c2ccccc21	none
O=C(c1cccs1)c1ccc(-c2cccs2)s1	none | Jurkat NFkB conf inactive | 697 NFkB conf inactive
O=C1C2CCCN2C(=O)N1CCCN1CCN(c2cccc(Br)c2)CC1 (configuration not stated)	none
Brc1ccc2ncnc(NCc3ccccc3)c2c1	none
NC(N)=Nc1nc(C2COc3ccccc3O2)cs1 (configuration not stated)	none | Jurkat NFkB conf inactive
CCCCCCCn1ccc(=N)cc1	Jurkat NFkB inh 65.8, 697 NFkB inh 89.0, aSyn UTR inh inconclusive | Jurkat NFkB conf 74.2 | 697 NFkB conf 82.8
COc1ccc(C2NC(c3ccc(OC)cc3)C(C)C(=O)C2C)cc1 (configuration not stated)	none
CN=c1scc(C)n1/N=C/c1ccc(O)cc1O	none | Jurkat NFkB conf inactive | 697 NFkB conf inactive
CCC(Oc1ccccc1)C(=O)OCC(=O)Nc1sccc1C(N)=O (configuration not stated)	none (no result: KLF5 inhibitor, aSyn UTR inh, ANO1 block)
COc1ccc(NS(=O)(=O)c2cccc(NC(=O)c3ccc(Cl)nc3)c2)cc1	Jurkat NFkB inh 72.1, 697 NFkB inh 64.1 | Jurkat NFkB conf 66.7 | 697 NFkB conf 54.0
COc1ccc(S(=O)(=O)NCC(c2ccc(F)cc2)N2CCOCC2)cc1Br (configuration not stated)	none (no result: KLF5 inhibitor, aSyn UTR inh, ANO1 block)
Cc1noc(-c2ccc(C(F)(F)F)cc2)c1NC(=O)Nc1ccc(Cl)cc1	none
O=C(Cc1cccs1)Nc1nc2c(s1)CCCC2	none | Jurkat NFkB conf inactive | 697 NFkB conf inactive
COc1ccc(CN(C)c2ccc(S(=O)(=O)N3CCN(C)CC3)cc2[N+](=O)[O-])cc1OC	Jurkat NFkB inh 68.2, 697 NFkB inh 87.3 (no result: KLF5 inhibitor, aSyn UTR inh, ANO1 block) | Jurkat NFkB conf 74.7 | 697 NFkB conf 97.2
O=S(=O)(c1cccs1)N1CCN(c2ccnc3cc(Cl)ccc23)CC1	none
CCn1c(-c2ccco2)n[nH]c1=S	none
Cc1ccccc1-c1nc2cc(NC(=O)C3CC3)ccc2o1	none | Jurkat NFkB conf inactive | 697 NFkB conf inactive
